Results taken from PubChem BioAssay (Tox21).
Results filed as inconclusive are left out. The source made the active and inactive calls. Unless noted, the call rests on the fitted dose curve; in most records, active means well fitted curve in the direction sought with a large enough effect in the repeat runs; inconclusive means weak or mixed curves; inactive means no such curve, though single readings can be large; an effect the other way counts as inactive or inconclusive.

Key:
[1] = A CellTox Green Cytotoxicity Assay to monitor cytotoxicity in HEK293 cells - 8 hour (AID 1224884); further: nearly all actives have a fitted effect of over 35% in size
In short: (§1)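 Fluorescence intensity, read at 0, 8, 16, 24, 32 and 40 h of compound treatment, reflected dye binding to DNA of dead HEK293 cells; compounds (23 nL, DMSO) were added 5 h after plating cells with reagent.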

[2] = qHTS RealTime-Glo MT Cell Viability Assay in HepG2 cells - 16 hour (AID 1224885); further: nearly all actives have a fitted effect of over 50% in size
In short: (§2)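 Compound treatment began 5 h after plating HepG2 cells (600/well) with NanoLuc luciferase and prosubstrate. Plates stayed at 37 C for 40 h; luminescence was captured at six time points, 0 h through 40 h.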

[3] = qHTS RealTime-Glo MT Cell Viability Assay in HEK293 cells - 24 hour (AID 1224886); further: nearly all actives have a fitted effect of over 50% in size; further: potency means the concentration at half of the fitted maximal effect
In short: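 Quantitative high-throughput screen of the Tox21 10K library in HEK293: cells and RealTime-Glo reagents plated together, compound added at 5 h, luminescence monitored through 40 h at 37 C.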

[4] = qHTS RealTime-Glo MT Cell Viability Assay in HEK293 cells - 8 hour (AID 1224887); further: nearly all actives have a fitted effect of over 50% in size; further: potency means the concentration at half of the fitted maximal effect
In short: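 Viable HEK293 cells reduce a cell-permeant prosubstrate; the product diffuses out and is consumed by NanoLuc in the medium to give light. Compounds went in after a 5 h incubation and plates were read over the treatment course.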

[5] = A CellTox Green Cytotoxicity Assay to monitor cytotoxicity in HEK293 cells - 16 hour (AID 1224888); further: nearly all actives have a fitted effect of over 35% in size
In short: as §1

[6] = qHTS RealTime-Glo MT Cell Viability Assay in HepG2 cells - 0 hour (AID 1224889); further: nearly all actives have a fitted effect of over 50% in size
In short: as §2

[7] = A CellTox Green Cytotoxicity Assay to monitor cytotoxicity in HepG2 cells - 8 hour (AID 1224890); further: nearly all actives have a fitted effect of over 45% in size
In short: (§3)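 Using 1536-well format, dye-containing HepG2 suspension was seeded, allowed 5 h at 37 C/5% CO2, dosed by pintool with compounds, positive and negative controls, and imaged for fluorescence across 40 h.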

[8] = qHTS assay to identify small molecule antagonists of the estrogen receptor alpha (ER-alpha) signaling pathway using the BG1 cell line in the presence of 0.1 nM 17-beta-estradiol - cell viability counter screen (AID 1259241); further: nearly all actives have a fitted effect of over 40% in size
In short: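 CellTiter-Fluor read (30 min, 37C) on ER-alpha/ERE-luc VM7Luc4E2 cells; 22 hr compound treatment; agonist 0.1 nM E2 final; same-well multiplex.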

[9] = qHTS assay to identify small molecule HDAC inhibitors (AID 1259364);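 further: wild-type HCT-116 cells with endogenous class I/II HDAC activity; top concentration of the series differs between compounds; nearly all actives have a fitted effect of over 45% in size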
In short: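 Read-out: luminescence of HDAC-Glo I/II reagent, 30 min RT, reflecting class I/II deacetylase activity in whole HCT-116 cells pre-exposed 2 h to DMSO-dissolved compounds.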

[10] = qHTS assay to identify small molecule HDAC inhibitors - cell viability counter screen (AID 1259365)
In short: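 To flag cytotoxic hits, 1,500 wild-type HCT-116 cells per well, plated the day before, receive test compounds for 2hr at 37 C before CellTiter-Glo reagent and a luminescence read.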

[11] = qHTS assay to identify small molecule agonists of the sonic hedgehog signaling (Shh) pathway - cell viability counter screen (AID 1259366); further: nearly all actives have a fitted effect of over 50% in size; further: potency means the concentration at half of the fitted maximal effect
In short: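 Fluorescence from CellTiter-Fluor reports live cells in this counter screen. NIH/3T3-derived Gli1-Luc reporter cells receive test compounds for 24hr at 37C; reagent goes in at 23hr.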

[12] = qHTS assay to identify small molecule antagonists of the sonic hedgehog signaling (Shh) pathway - cell viability counter screen (AID 1259367); further: nearly all actives have a fitted effect of over 55% in size; further: potency means the concentration at half of the fitted maximal effect
In short: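 Seed 3T3 Gli1-Luc cells at 2,000 per well; incubate 4 hr; add compound in DMSO, then conditioned medium; incubate at 37C with 5% CO2; add CellTiter-Fluor after 23 hr; read fluorescence 1 hr later.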

[13] = qHTS assay to identify small molecule agonists of the sonic hedgehog signaling (Shh) pathway (AID 1259368; calls by dose curve;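 further: NIH/3T3-derived 3T3Gli1-Luc cells carrying a stable Gli1-driven firefly luciferase reporter; series mostly up to about 92 µM; nearly all actives have a fitted effect of over 15% in size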)
In short: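 A Gli1 transcriptional response element controlled firefly luciferase in 3T3Gli1-Luc cells. Compounds and a positive control were added 4 hr after plating, and cells were incubated a further 24 hr at 37 C before luminescence detection.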

[14] = qHTS assay to identify small molecule antagonists of the sonic hedgehog signaling (Shh) pathway (AID 1259369; calls by dose curve; further: nearly all actives have a fitted effect of over 45% in size)
In short: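 For antagonist detection, the reporter line received test compounds together with conditioned medium, incubated 24hr at 37 C, 5% CO2, then luminescence was recorded following 30min room-temperature luciferase reagent incubation.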

[15] = target: Estrogen receptor beta (Homo sapiens) (UniProt Q92731); assay: qHTS assay to identify small molecule agonists of the estrogen receptor beta (ER-beta) signaling pathway (AID 1259377; active means well fitted activation curve with a large enough effect in the signal ratio in the repeat runs, not every such curve was filed as active; the % refers to the signal ratio)
Sequence of Estrogen receptor beta (Homo sapiens) (Q92731 whole entry, looked up): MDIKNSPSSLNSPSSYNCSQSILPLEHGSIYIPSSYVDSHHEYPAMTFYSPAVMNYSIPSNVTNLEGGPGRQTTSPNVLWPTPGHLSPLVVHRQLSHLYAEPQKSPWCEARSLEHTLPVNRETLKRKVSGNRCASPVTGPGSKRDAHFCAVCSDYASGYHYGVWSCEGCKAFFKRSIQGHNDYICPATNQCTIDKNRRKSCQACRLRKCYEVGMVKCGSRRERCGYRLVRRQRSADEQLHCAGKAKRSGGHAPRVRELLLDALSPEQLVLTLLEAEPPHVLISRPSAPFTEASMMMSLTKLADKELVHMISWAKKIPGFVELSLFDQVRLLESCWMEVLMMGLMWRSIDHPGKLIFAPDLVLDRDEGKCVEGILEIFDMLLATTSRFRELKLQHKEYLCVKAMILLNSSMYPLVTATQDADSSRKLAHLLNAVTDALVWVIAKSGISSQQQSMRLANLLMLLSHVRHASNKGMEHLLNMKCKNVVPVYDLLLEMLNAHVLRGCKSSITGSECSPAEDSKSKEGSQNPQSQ
In short: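 Screening used GripTite ER-beta-UAS-bla cells held in 2% charcoal-stripped FBS medium. After overnight (16 hr) compound incubation at 37C, beta-lactamase activity was detected with a FRET substrate by fluorescence.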

[16] = A CellTox Green Cytotoxicity Assay to monitor cytotoxicity in HepG2 cells - 32 hour (AID 1224883); further: nearly all actives have a fitted effect of over 50% in size
In short: as §3

[17] = qHTS assay to identify small molecule antagonists of the androgen receptor (AR) signaling pathway using the MDA cell line in the presence of 0.5 nM R1881 - cell viability counter screen (AID 1259242); further: nearly all actives have a fitted effect of over 45% in size
In short: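 Viability of MDA-kb2 cells was multiplexed with the luciferase AR readout; after 16 hr with compounds and R1881 at 0.5 nM final, CellTiter-Fluor fluorescence was recorded.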

[18] = target: Androgen receptor (Homo sapiens) (UniProt P10275); assay: qHTS assay to identify small molecule antagonists of the androgen receptor (AR) signaling pathway using the MDA cell line in the presence of 0.5 nM R1881 (AID 1259243); further: nearly all actives have a fitted effect of over 50% in size
Sequence of Androgen receptor (Homo sapiens) (P10275 whole entry, looked up): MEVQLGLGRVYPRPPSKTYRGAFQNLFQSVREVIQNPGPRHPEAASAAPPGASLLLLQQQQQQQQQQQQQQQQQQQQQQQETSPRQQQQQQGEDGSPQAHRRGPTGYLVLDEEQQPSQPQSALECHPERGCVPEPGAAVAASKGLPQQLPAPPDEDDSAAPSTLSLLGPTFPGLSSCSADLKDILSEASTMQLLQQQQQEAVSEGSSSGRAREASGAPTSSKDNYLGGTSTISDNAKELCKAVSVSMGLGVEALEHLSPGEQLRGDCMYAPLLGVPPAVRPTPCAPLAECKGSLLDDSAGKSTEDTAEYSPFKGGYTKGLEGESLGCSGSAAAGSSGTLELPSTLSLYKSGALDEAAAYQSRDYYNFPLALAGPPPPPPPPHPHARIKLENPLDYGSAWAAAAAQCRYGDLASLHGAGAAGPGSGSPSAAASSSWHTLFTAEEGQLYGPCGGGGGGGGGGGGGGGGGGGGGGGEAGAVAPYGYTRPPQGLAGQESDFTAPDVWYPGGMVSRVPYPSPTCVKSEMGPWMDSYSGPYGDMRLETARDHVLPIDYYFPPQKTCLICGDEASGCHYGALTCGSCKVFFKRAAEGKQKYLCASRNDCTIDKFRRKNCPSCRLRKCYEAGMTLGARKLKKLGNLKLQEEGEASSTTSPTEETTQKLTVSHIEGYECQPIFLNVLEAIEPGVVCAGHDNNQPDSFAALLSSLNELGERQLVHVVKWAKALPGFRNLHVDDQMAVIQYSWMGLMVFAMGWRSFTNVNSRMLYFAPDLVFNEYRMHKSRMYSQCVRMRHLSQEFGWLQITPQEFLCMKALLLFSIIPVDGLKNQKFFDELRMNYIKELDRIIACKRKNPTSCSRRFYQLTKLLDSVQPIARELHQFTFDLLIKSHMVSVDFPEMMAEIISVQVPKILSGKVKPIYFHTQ
In short: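 Reporter cells cultured without CO2 receive test chemicals, then 0.5 nM R1881 final; after 16 hr at 37C, ONE-Glo is added and light output recorded.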

[19] = qHTS assay to identify small molecule phospholipidosis (PLD) inducers (AID 1259344; active means well fitted curve in the direction sought with a large enough effect; an effect the other way counts as inactive or inconclusive)
In short: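 Quantitative HTS in HepG2: compound plus LipidTOX Red dye for 24 h, paraformaldehyde fixation with Hoechst 33342, widefield high-content imaging; amiodarone as positive and DMSO as negative control.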

[20] = target: Estrogen receptor (Homo sapiens) (UniProt P03372); assay: qHTS assay to identify small molecule antagonists of the estrogen receptor alpha (ER-alpha) signaling pathway using the BG1 cell line in the presence of 0.1 nM 17-beta-estradiol (AID 1259244); further: nearly all actives have a fitted effect of over 50% in size
Sequence of Estrogen receptor (Homo sapiens) (P03372 whole entry, looked up): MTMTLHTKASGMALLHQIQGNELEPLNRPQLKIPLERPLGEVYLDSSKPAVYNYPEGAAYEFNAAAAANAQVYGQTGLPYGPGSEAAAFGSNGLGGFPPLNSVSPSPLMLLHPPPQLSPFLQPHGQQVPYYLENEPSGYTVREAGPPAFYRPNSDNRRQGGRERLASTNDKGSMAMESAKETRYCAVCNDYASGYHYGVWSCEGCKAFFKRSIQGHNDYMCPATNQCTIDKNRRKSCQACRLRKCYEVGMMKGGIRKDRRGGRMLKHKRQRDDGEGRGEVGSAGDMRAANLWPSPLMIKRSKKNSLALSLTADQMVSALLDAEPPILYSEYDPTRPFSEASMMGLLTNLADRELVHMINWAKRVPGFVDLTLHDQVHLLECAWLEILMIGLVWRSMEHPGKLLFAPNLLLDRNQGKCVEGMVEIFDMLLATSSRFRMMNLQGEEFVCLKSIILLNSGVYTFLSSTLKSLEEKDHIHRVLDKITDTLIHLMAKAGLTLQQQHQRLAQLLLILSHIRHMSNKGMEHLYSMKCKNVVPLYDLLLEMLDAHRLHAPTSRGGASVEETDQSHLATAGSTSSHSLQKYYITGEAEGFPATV
In short: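 Estradiol at 0.1 nM (final) stimulates the endogenous ER-alpha of VM7Luc4E2 cells carrying an ERE-driven luciferase; compounds are co-incubated 22 h at 37C and luciferase output quantified by luminescence.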

Measured: Potency

CC(C)=CCOC(=O)c1ccccc1
not listed: [16] | [17] | [18] | [19] | [20]
inactive: all other assays above

CN(C)c1ccc(C=O)cc1
not listed: [1] | [9] | [18] | [19] | [20]
inactive: all other assays above

Cc1cc(Cl)c(C)cc1Cl
not listed: [1] | [5] | [8] | [17] | [19] | [20]
inactive: all other assays above

C[C@@H]1O[C@@H](O[C@@H]2[C@@H](O)[C@H](OCCc3ccc(O)c(O)c3)O[C@H](CO[C@@H]3O[C@H](CO)[C@@H](O)[C@H](O)[C@H]3O)[C@H]2OC(=O)/C=C/c2ccc(O)c(O)c2)[C@H](O)[C@H](O)[C@H]1O
inactive: [2] | [3] | [4] | [5] | [6] | [7] | [17] | [9] | [10] | [13] | [14]

CCN(CC)CC(=O)Nc1c(C)cccc1C
active: [3] 9.52 µM | [4] 10.7 µM
not listed: [1] | [8] | [17] | [20]
inactive: all other assays above

CC(=O)c1sc(C)nc1C
inactive: [16] | [2] | [3] | [4] | [7] | [17] | [9] | [10] | [11] | [12] | [14]

Nc1nnc(-c2cccc(Cl)c2Cl)c(N)n1
not listed: [1] | [2] | [3] | [4] | [6] | [17] | [18] | [20]
inactive: all other assays above

CCO[Si](CCCS)(OCC)OCC
inactive: [16] | [2] | [6] | [7] | [17] | [9] | [10] | [11] | [12] | [13] | [15]

Oc1ccccc1-c1nnco1
not listed: [1] | [5] | [13] | [19] | [20]
inactive: all other assays above

CC(C)(C)OC(=O)c1ccc(O)cc1
not listed: [9] | [14] | [15] | [16] | [18] | [19] | [20]
inactive: all other assays above

COc1ccc2c(c1OC)C(=O)O[C@@H]2[C@H]1c2c(cc3c(c2OC)OCO3)CCN1C
inactive: [1] | [2] | [5] | [6] | [7] | [17] | [9] | [10] | [13]
active: [11] 2.11 µM | [12] 3.35 µM

CCNC(=O)C1CC(C)CCC1C(C)C (centres undefined)
not listed: [1] | [15] | [17] | [18] | [19]
inactive: all other assays above
